In PubChem BioAssay AID463173 (ICCB-Longwood Screening Facility, Harvard Medical School, 2010):
The whole screen tested about 52,000 compounds, of which about 4,300 (8.3%) were called active. Rule as the data show it: active = survival mostly below about 52% (no sharp cut-off); inactive = mostly above about 56%. The list comes from a sample in which actives are over-represented; it also holds similar structures and randomly drawn compounds.

test system: DeltatarO mutant; assay: growth inhibition of S. aureus wild type versus tarO mutant, primary screen, teichoic acid synthesis inhibitors, RN4220, OD600 (AID 463173); conditions: OD600, 18 h, hits give low values, screened at 18.75 µg/mL (by protocol)

Q: For `CCOC(=O)c1c(C)n(C2CCCCC2)c2ccc(OCC(N)=O)cc12`, which survival is on record?
A: The survival was 69% (inactive).

Q: `COc1ccccc1-c1nnc2n(CCc3ccccc3)c(=O)c3ccccc3n12` was tested. Which survival did it give?
A: The survival was 69% (inactive).

Q: For `COc1cc(OC)c(NS(=O)(=O)c2c(C)nc3sc(C)cn3c2=O)cc1Cl`, which survival is on record?
A: Its survival is 65% (inactive).

Q: How did the survival turn out when `CCc1ccccc1NC(=O)Cn1nnc(C(=O)NCc2cccs2)c1N` was run?
A: Its survival is 94% (inactive).

Q: For `Cc1ccc(C(=O)Nc2nc(-c3ccccc3)ns2)cc1`, which survival is on record?
A: The survival was 59% (inactive).

Q: Which survival does the source give for `COc1ccc(NC(=S)N(Cc2ccco2)Cc2cc3cc(C)c(C)cc3[nH]c2=O)cc1` here?
A: Its survival is 38% (active).

Q: Which survival does the source give for `Cc1cccc(CNC(=O)c2ccc(C)c(-n3c(C)nc4cccnc43)c2)c1` here?
A: The survival was 67% (inactive).

Q: Which survival does the source give for `CCOc1ccc(NC(=O)c2ccc(F)c(S(=O)(=O)N(CC)Cc3ccccc3)c2)cc1` here?
A: Its survival is 78% (inactive).

Q: `CCOCCCNC(=O)C1CCCN(Cc2nc(-c3ccc(CC)cc3)oc2C)C1` (stereo unspecified) was tested. Which survival did it give?
A: Its survival is 76% (inactive).

Q: With `CC1=C(C(=O)Nc2ccc(Cl)cc2)C(CC(C)C)n2nc(SCc3ccccc3C)nc2N1` (stereo unspecified) as the compound, how does the survival read?
A: Its survival is 127% (inactive).

Q: `CSc1nc2c(sc3ccccc32)c(=O)n1Cc1ccc(C)cc1` was tested. Which survival did it give?
A: The survival was 96% (inactive).

Q: How did the survival turn out when `COc1cccc(-n2c(SCC(=O)Nc3nnc(C)s3)nc3c([nH]c4ccccc43)c2=O)c1` was run?
A: The survival was 60% (inactive).

Q: Which survival does the source give for `CCCOc1ccc(C(=O)N(Cc2cccs2)c2ccc(C)cc2)cc1` here?
A: Its survival is 70% (inactive).

Q: With `CCCOc1ccc(-c2nc(N3CCCCC3)c3ccccc3n2)cc1` as the compound, how does the survival read?
A: Its survival is -2% (active).

Q: For `OC(COc1ccc(Cl)cc1Cl)CN1CCCCC1` (stereo unspecified), which survival is on record?
A: The survival was 70% (inactive).

Q: For `COc1cccc(-c2ccc3c(N)c(C(=O)Nc4ccc(C)c(F)c4)sc3n2)c1`, which survival is on record?
A: Its survival is 95% (inactive).

Q: For `COc1ccccc1C(=O)Nc1c(C(=O)N2CCN(c3ccc(F)cc3)CC2)oc2ccccc12`, which survival is on record?
A: The survival was 0% (active).

Q: Which survival does the source give for `Cc1cc(C)nc(SCCC(=O)N(C)C)n1` here?
A: The survival was 84% (inactive).

Q: How did the survival turn out when `O=C(Nc1cccc(F)c1)C1CCN(S(=O)(=O)c2ccc3[nH]c4c(c3c2)CCCCC4)CC1` was run?
A: Its survival is 89% (inactive).

Q: For `COc1ccc(CNC(=O)CCc2c(C)c3cc4c(C)coc4cc3oc2=O)cc1`, which survival is on record?
A: Its survival is 75% (inactive).

Q: For `Cc1ccc(CN2C(=O)c3ccccc3Sc3ccc(C(=O)NCCCN4CCOCC4)cc32)cc1`, which survival is on record?
A: The survival was 126% (inactive).

Q: For `Cc1cccc2sc(N3CCN(C(=O)CS(=O)(=O)c4ccc(F)cc4)CC3)nc12`, which survival is on record?
A: Its survival is 102% (inactive).

Q: How did the survival turn out when `Cc1ccc(N(C)C(=O)Cn2nc(Cc3ccncc3)c3ccccc3c2=O)cc1C` was run?
A: Its survival is 84% (inactive).

Q: `CCOC(=O)c1cc(-c2ccccc2)nn1Cc1ccccc1` was tested. Which survival did it give?
A: Its survival is -12% (active).

Q: Which survival does the source give for `Cn1nnc2c(N3CCN(c4ccc(F)cc4)CC3)ncnc21` here?
A: The survival was 99% (inactive).

Q: Which survival does the source give for `Cc1ccc(-c2ccc(CCC(=O)O)n2-c2ccc(C)c(Cl)c2)cc1` here?
A: Its survival is 42% (inactive).

Q: With `Cc1ccc(CNC(=O)CN2C(=O)CC(c3ccc(C)c(C)c3)=Nc3ccccc32)cc1` as the compound, how does the survival read?
A: The survival was 52% (active).

Q: How did the survival turn out when `CCCCCn1c(=O)[nH]c2cc(C(=O)N3CCN(c4ccc(OC)cc4)CC3)ccc2c1=O` was run?
A: The survival was 135% (inactive).

Q: `COCCCNC(=O)CSc1nc2c(sc3ccccc32)c(=O)n1CCc1ccc(OC)c(OC)c1` was tested. Which survival did it give?
A: Its survival is -4% (active).

Q: `CCOc1ccccc1NS(=O)(=O)c1cnc(N)nc1` was tested. Which survival did it give?
A: Its survival is -1% (active).

Q: Which survival does the source give for `O=C(CSCc1ccccc1Cl)N1CCN(c2ccc(Cl)cc2)CC1` here?
A: Its survival is 92% (inactive).

Q: How did the survival turn out when `N#C/C(=C\c1cn(Cc2ccc(C#N)cc2)c2ccccc12)C(=O)NCc1ccco1` was run?
A: Its survival is 67% (inactive).

Q: With `O=C(Nc1ccc(Cl)cc1)c1ccc2oc(=O)n(Cc3ccccc3)c2c1` as the compound, how does the survival read?
A: Its survival is 67% (inactive).

Q: For `COc1ccc(-c2cc(C(=O)NCCc3ccccc3)c3c(-c4ccccc4)[nH]nc3n2)cc1`, which survival is on record?
A: The survival was 87% (inactive).

Q: Which survival does the source give for `CCOC(=O)c1cccc(NC(=O)CSc2nc3cc4ccccc4cc3[nH]2)c1` here?
A: The survival was 36% (active).

Q: With `Nc1nonc1/C(=N/O)N1CCCC1` as the compound, how does the survival read?
A: The survival was 113% (inactive).

Q: `CN(CCC(N)=O)Cc1ccccc1` was tested. Which survival did it give?
A: Its survival is 75% (inactive).

Q: `C#CCOc1ccc(C2C3=C(CCCC3=O)N(CCC(=O)O)C3=C2C(=O)CCC3)cc1` was tested. Which survival did it give?
A: The survival was 70% (inactive).

Q: How did the survival turn out when `CCn1c(O)c(/C=C/c2nc3ccccc3n2CC)sc1=S` was run?
A: The survival was 78% (inactive).

Q: `Cc1ccc(N2CCN(S(=O)(=O)c3nnc(NC(=O)c4ccccc4)s3)CC2)cc1` was tested. Which survival did it give?
A: Its survival is 57% (inactive).

Q: For `Cc1ccc(SCc2nc(-c3ccc(C(=O)NCc4ccccc4Cl)cc3)oc2C)cc1`, which survival is on record?
A: The survival was 84% (inactive).

Q: How did the survival turn out when `Cc1ccc(Cn2ccn(Cc3ccc(C)cc3)c(=O)c2=O)cc1` was run?
A: The survival was 97% (inactive).

Q: With `CC1CCN(C(=O)CSc2nnc(-c3ccccc3Cl)o2)CC1` as the compound, how does the survival read?
A: The survival was 104% (inactive).

Q: For `Cc1ccc(NC(=O)/C(C#N)=C/c2cn(CC(=O)NCc3ccco3)c3ccccc23)cc1Cl`, which survival is on record?
A: Its survival is 64% (inactive).

Q: For `Cc1ccc(CNC(=O)CCS(=O)(=O)c2ccc3c(c2)CC(C)N3C(=O)C2CC2)cc1` (stereo unspecified), which survival is on record?
A: Its survival is 91% (inactive).

Q: `CCOC(=O)CN1N=NC2C(=O)N(c3ccccc3)C(=O)C21` (stereo unspecified) was tested. Which survival did it give?
A: The survival was 92% (inactive).

Q: `COc1cc2nc(Nc3cccc(C)c3)nc(N)c2cc1OC` was tested. Which survival did it give?
A: Its survival is 67% (inactive).

Q: Which survival does the source give for `CN1CCN(CCC(=O)Nc2ccc(Cl)cc2)CC1` here?
A: Its survival is 61% (inactive).

Q: For `COc1ccc(CCNC(=O)c2cc3c(=O)[nH]c4ccc(C)cc4c3s2)cc1OC`, which survival is on record?
A: The survival was 64% (inactive).

Q: How did the survival turn out when `CCOc1ccc(-c2cc(C(=O)NCCc3ccc(OC)c(OC)c3)[nH]n2)cc1` was run?
A: The survival was 77% (inactive).

Q: For `COc1cc(C2C(C(=O)Nc3ccccc3C)=C(C)Nc3nc(SCc4cc(C)ccc4C)nn32)ccc1O` (stereo unspecified), which survival is on record?
A: The survival was 105% (inactive).

Q: `Cc1nn(-c2ccccc2)c2c1N(CCCC(=O)NCc1ccccc1)C(=O)CS2` was tested. Which survival did it give?
A: Its survival is 99% (inactive).

Q: With `CCOc1ccc(-n2ccn3c(CC(C)CC(=O)O)nnc3c2=O)cc1` (stereo unspecified) as the compound, how does the survival read?
A: The survival was 182% (inactive).

Q: Which survival does the source give for `CCOc1ccc(CCNC(c2cccc(Cl)c2)c2nnc(-c3ccccc3)o2)cc1OCC` (stereo unspecified) here?
A: Its survival is 95% (inactive).

Q: How did the survival turn out when `Cc1ccc(-c2nnc(Nc3ccc(S(N)(=O)=O)cc3)c3ccccc23)cc1S(=O)(=O)N1CCCCC1` was run?
A: The survival was 103% (inactive).

Q: For `CC(=O)c1cccc(NC(=O)C(Cc2ccccc2)NS(=O)(=O)c2ccc(Br)s2)c1` (stereo unspecified), which survival is on record?
A: Its survival is 116% (inactive).

Q: How did the survival turn out when `Cc1ccc(-n2nnnc2SCC(=O)NCCc2ccccc2)cc1C` was run?
A: Its survival is 42% (active).

Q: How did the survival turn out when `COc1cccc2c1Oc1nc(-c3ccccc3)nc(SCC(=O)N3CCCCC3)c1C2` was run?
A: The survival was 100% (inactive).

Q: Which survival does the source give for `Cc1ccc(C)c(Nc2nnc(-c3ccc(C)c(S(=O)(=O)N4CCCCC4)c3)c3ccccc23)c1` here?
A: Its survival is 119% (inactive).

Q: With `COc1ccccc1NC(=O)c1nc(SCc2ccc(F)cc2)ncc1Cl` as the compound, how does the survival read?
A: The survival was 77% (inactive).

Q: For `Fc1ccc2[nH]c(-c3cccs3)cc2c1`, which survival is on record?
A: The survival was 54% (inactive).

Q: With `Cc1ccc(-c2cn3c(n2)sc2cc(C(=O)NCCCN4CCCCC4)ccc23)cc1` as the compound, how does the survival read?
A: Its survival is -3% (active).

Q: Which survival does the source give for `COc1ccc(N2CCN(c3ncnc4c3cnn4-c3ccc(C)c(Cl)c3)CC2)cc1` here?
A: Its survival is 96% (inactive).

Q: Which survival does the source give for `Nc1nc(OC(C(F)(F)F)C(F)(F)F)nc(OC(C(F)(F)F)C(F)(F)F)n1` here?
A: The survival was 13% (active).

Q: For `COc1ccc(N2CCN(C(=O)NCc3noc4ccccc34)CC2)cc1`, which survival is on record?
A: Its survival is 42% (inactive).

Q: `CC(C)OCCCNc1ncnc2sc3c(c12)CCCC3` was tested. Which survival did it give?
A: The survival was 42% (active).
